Screening results as filed in PubChem.
RORg inh: inhibitors of mouse ROR gamma transcriptional activity; Drosophila S2 Gal4-RORgamma UAS-luciferase reporter, 20 h; Potency, µM (highest dose often 53.6 µM), hits mostly inhibitors; 310,000 compounds, 5.4% hits; AID 2551; further: nearly all actives have a fitted effect of over 60% in size
Target sequence (P51450 whole entry, looked up, the tested form may be a part): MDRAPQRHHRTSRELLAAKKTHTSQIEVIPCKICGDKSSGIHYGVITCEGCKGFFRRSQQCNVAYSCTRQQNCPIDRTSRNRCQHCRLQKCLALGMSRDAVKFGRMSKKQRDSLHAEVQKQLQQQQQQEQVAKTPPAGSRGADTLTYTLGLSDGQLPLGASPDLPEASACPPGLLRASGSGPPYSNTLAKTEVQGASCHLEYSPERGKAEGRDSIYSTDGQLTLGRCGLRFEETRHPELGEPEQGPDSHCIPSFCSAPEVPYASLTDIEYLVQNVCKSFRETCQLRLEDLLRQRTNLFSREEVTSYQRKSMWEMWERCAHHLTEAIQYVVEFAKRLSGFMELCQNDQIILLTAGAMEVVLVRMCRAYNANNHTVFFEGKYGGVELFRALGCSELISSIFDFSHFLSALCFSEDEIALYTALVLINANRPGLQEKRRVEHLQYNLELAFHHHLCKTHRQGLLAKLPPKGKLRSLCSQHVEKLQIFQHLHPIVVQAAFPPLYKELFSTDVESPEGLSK
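Schneider cells (Drosophila), stable Gal4 DBD–ROR gamma + UAS-luc; 1 hr cmpd preincubation; Cu2+ induction 700 uM final; 20 hr ambient; luminescence.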
ELG1 repair inh: inhibitors of ELG1-dependent DNA repair in HEK293T cells. HEK293T ELG1-luciferase reporter, luminescence, 16 h; DNA damage induced by 5-fluorouridine. Potency, µM (series often up to 46.1 µM), actives largely listed as inhibitors. 330,000 compounds, 2.3% hits. AID 504467; further: nearly all actives have a fitted effect of over 55% in size
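In this reporter screen, reduction of luminescence relative to DMSO vehicle indicated activity. Compounds and 5-fluorouridine were added together to 2,000 cells per well, incubated for 16 hr at 37 °C, then developed with ONE-Glo.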
VP16 counter: counter-screen for ROR gamma inhibitors: Gal4-VP16 reporter | Drosophila S2 Gal4-VP16 UAS-luciferase, luminescence, 20 h | Potency, µM (top dose mostly 53.6 µM), actives largely listed as inhibitors | 310,000 compounds, 3.5% hits | AID 2546;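 further: Gal4-VP16 expression switched on by copper sulfate through the metallothionein promoter; nearly all actives have a fitted effect of over 50% in size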
TSHR antag: blocks TSH signaling through the human TSH receptor. P16473. TSHR-expressing cells, TSH-stimulated cAMP HTRF, 2 h; active compounds read low. activity change, negative = inhibition, % at 11.5 µM. 330,000 compounds, 0.2% hits. AID 504810;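 active means activity change below a set negative limit, meaning inhibition stronger than a set level, cut at about -70% in these data; inconclusive means activity change between two set negative limits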
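TSHR-expressing cells were treated with compounds, then stimulated with TSH at EC80 (4nM final) for 2 hours at 37 deg C. Cellular cAMP was measured by HTRF competition between lysate cAMP and cAMP-d2 for a cryptate-labelled anti-cAMP antibody.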
B2AR arrestin: beta2AR (human) beta-arrestin recruitment activity | beta-arrestin recruitment to beta2AR, cell-based reporter | Potency, µM (titrated, usually from 46.1 µM), hits mostly activators | 330,000 compounds, 0.02% hits | AID 492947; further: nearly all actives have a fitted effect of over 65% in size
A number is an active result; [ ] = dose if it differs, or a comment. Shown are actives, neighbours in structure and some others; about 7.5% of the full set was active somewhere. Unless noted, the call rests on the fitted dose curve; in most records, active means well fitted curve in the direction sought with a large enough effect; inconclusive means small, poorly fitted or top-dose-only effect, or another doubt; inactive means no such curve, though single readings can be large; an effect the other way counts as inactive or inconclusive.

What do the screens show for `O=C(/C=C/c1ccccc1)NC(=S)Nc1ccccc1O`?
RORg inh: inconclusive; ELG1 repair inh: inconclusive; VP16 counter: inconclusive; TSHR antag: inactive; B2AR arrestin: inactive

What do the screens show for `O=C(Cc1ccc([N+](=O)[O-])cc1)c1ccc(O)cc1O`?
RORg inh: inactive; ELG1 repair inh: inconclusive; VP16 counter: inactive; TSHR antag: inactive; B2AR arrestin: inactive

How did O=[N+]([O-])c1cc(Cl)c2cccnc2c1O do in these assays?
RORg inh: 2.8µM; ELG1 repair inh: inconclusive; VP16 counter: 4µM; TSHR antag: inactive; B2AR arrestin: inactive

What do the screens show for `CCCCCCCC#Cc1ccccc1C(NC(=O)OC)C(C(=O)OC)C(=O)OC` (centres undefined)?
RORg inh: inactive[10 µM]; VP16 counter: inactive[10 µM]

What do the screens show for `C=CCN1C(=O)C(Cc2ccc(Br)cc2)S/C1=N\N=C\c1ccco1` (centres undefined)?
RORg inh: 14µM; ELG1 repair inh: inactive; VP16 counter: inactive; TSHR antag: inactive; B2AR arrestin: inactive

Results for NC(Cc1ccccc1)C(O)c1ccco1 (centres undefined) ?
RORg inh: inactive; VP16 counter: inactive

What do the screens show for `CCOc1cc(C(=O)Oc2cc(C)[nH]c(=O)c2[N+](=O)[O-])cc(OCC)c1OCC`?
RORg inh: inactive; ELG1 repair inh: inactive; VP16 counter: inactive; TSHR antag: inactive; B2AR arrestin: inactive

How did O=C(N/N=C/c1ccccc1O)c1ccncc1 do in these assays?
RORg inh: 3.2µM; ELG1 repair inh: inactive; VP16 counter: 2.8µM; TSHR antag: inactive; B2AR arrestin: inactive

Results for CC1(CCc2ccccc2)NC(=S)N(c2ccccc2)N1 (centres undefined) ?
RORg inh: inconclusive; ELG1 repair inh: inactive; VP16 counter: 20µM; TSHR antag: inactive; B2AR arrestin: inactive

How did CC(C)Cn1c(-c2csc(C(C)C)c2)n[nH]c1=S do in these assays?
RORg inh: 2µM; ELG1 repair inh: inactive; VP16 counter: inactive[10 µM]; TSHR antag: inactive; B2AR arrestin: inactive

Results for CCCn1c(C(C)Nc2nc(C)cs2)nc2cc(Cl)c(Cl)cc21 (centres undefined) ?
RORg inh: inconclusive; ELG1 repair inh: inactive; VP16 counter: inactive; TSHR antag: inactive; B2AR arrestin: inactive

What do the screens show for `O=C(CNC(=O)N1CC(=O)Nc2ccccc21)Nc1cc(Cl)ccc1Cl`?
RORg inh: inactive; ELG1 repair inh: inactive; VP16 counter: inactive; TSHR antag: inactive; B2AR arrestin: inactive

How did CC(=O)Nc1cccc(NC(=S)Nc2cccc(Cl)c2Cl)c1 do in these assays?
RORg inh: inactive; ELG1 repair inh: inactive; VP16 counter: inactive; TSHR antag: inactive; B2AR arrestin: inactive

What do the screens show for `CCN(CC)S(=O)(=O)c1cccc(C(=O)Nc2nc3cc4c(cc3s2)OCCO4)c1`?
RORg inh: inactive; ELG1 repair inh: 11.6µM; VP16 counter: inactive; TSHR antag: -78.5; B2AR arrestin: inactive

What do the screens show for `Cc1nc2c(C(=O)NCc3ccc4c(c3)OCO4)cnn2c(C)c1Cc1ccc(F)cc1Cl`?
RORg inh: inactive; ELG1 repair inh: 21µM; VP16 counter: inactive; TSHR antag: inactive; B2AR arrestin: inactive

What do the screens show for `Cc1ccc(C)c(NC(=S)NC(C)C(c2ccccc2)N2CCN(C)CC2)c1` (centres undefined)?
RORg inh: 13µM; ELG1 repair inh: inactive; VP16 counter: inactive; TSHR antag: inactive; B2AR arrestin: inactive

Results for O=C(c1cc(COc2ccc(F)cc2Cl)on1)N1CCC(c2ccncc2)CC1 ?
RORg inh: 11.2µM; ELG1 repair inh: inactive; VP16 counter: 7.08µM; TSHR antag: inactive; B2AR arrestin: inactive

What do the screens show for `CCCC(=O)NC(=S)N1CCN(c2ccc([N+](=O)[O-])cc2)CC1`?
RORg inh: 3.2µM; ELG1 repair inh: inconclusive; VP16 counter: inconclusive; TSHR antag: inactive; B2AR arrestin: inactive

What do the screens show for `O=C(CSc1ccccn1)Nc1cccc(S(=O)(=O)N2CCCC2)c1`?
ELG1 repair inh: inactive; TSHR antag: inactive; B2AR arrestin: inactive

How did Cc1ccc(NC(=S)NCC2CCCO2)c(OC(F)F)c1 (centres undefined) do in these assays?
RORg inh: 11µM; ELG1 repair inh: inconclusive; VP16 counter: inconclusive; TSHR antag: inactive; B2AR arrestin: inactive

What do the screens show for `CN1CCN(c2ncc3nc(-c4ccc(Cl)cc4)c(=O)n(C)c3n2)CC1`?
RORg inh: inactive; VP16 counter: inactive

Results for CCOCCCn1c(=S)[nH]c2cc(C(=O)N3CCN(c4ccccc4)CC3)ccc2c1=O ?
RORg inh: 12.6µM; ELG1 repair inh: inactive; VP16 counter: inconclusive; TSHR antag: inactive; B2AR arrestin: inactive

How did C[C@H](NC(=O)c1nc[nH]c1C(=O)NCc1ccc(CNC(=O)OC(C)(C)C)cc1)C(=O)OC(C)(C)C do in these assays?
RORg inh: inconclusive; ELG1 repair inh: 8.2µM; VP16 counter: inactive; TSHR antag: inactive; B2AR arrestin: inactive

What do the screens show for `COc1ccc(C(=O)c2sc(Nc3ccccc3)c(C(=O)Nc3ccc(OC)c(OC)c3)c2N)cc1`?
RORg inh: inconclusive; ELG1 repair inh: inconclusive; VP16 counter: inactive; TSHR antag: inactive; B2AR arrestin: inactive

Results for CC(C)(C)OC(=O)NCCCCCNC(=O)c1nc[nH]c1C(=O)NCc1ccc(CNC(=O)OC(C)(C)C)cc1 ?
ELG1 repair inh: 6.5µM; TSHR antag: inactive; B2AR arrestin: inactive

What do the screens show for `Cc1ccnc(NC(=S)N2CCN(c3cccc(C(F)(F)F)c3)CC2)c1`?
RORg inh: 0.32µM; ELG1 repair inh: inactive; VP16 counter: 0.56µM; TSHR antag: inactive; B2AR arrestin: inactive

What do the screens show for `O=C(Cc1ccc2c(c1)OCCO2)N/N=C/c1ccco1`?
ELG1 repair inh: inactive; TSHR antag: inactive; B2AR arrestin: inactive

How did Cc1ccc(S(=O)(=O)N2CCOC23CCN(S(=O)(=O)c2c(C)cc(C)cc2C)CC3)cc1 do in these assays?
ELG1 repair inh: inconclusive; TSHR antag: inactive; B2AR arrestin: inactive

What do the screens show for `O=C(Nc1ccc(S(=O)(=O)N2CCOCC2)cc1)c1cc(-c2cc(Cl)ccc2O)n[nH]1`?
RORg inh: inactive; ELG1 repair inh: 23µM; VP16 counter: inactive; TSHR antag: inactive; B2AR arrestin: inactive

How did C/C(CCc1ccc2c(c1)OCO2)=N\NC(=S)NC(C)C do in these assays?
RORg inh: 2.24µM; ELG1 repair inh: inactive; VP16 counter: 4.47µM; TSHR antag: inactive; B2AR arrestin: inactive

Results for COc1ccc(-c2cc(-c3nnc(COC(=O)c4ccncc4)o3)c3ccccc3n2)cc1OC ?
RORg inh: inactive; ELG1 repair inh: 18µM; VP16 counter: inactive; TSHR antag: inactive; B2AR arrestin: inactive

What do the screens show for `CCCC[n+]1ccn(C2=C([O-])c3ccccc3C(=O)/C2=N\S(=O)(=O)c2ccc(Cl)cc2)c1`?
RORg inh: 1.6µM; ELG1 repair inh: inconclusive; VP16 counter: inconclusive; TSHR antag: inactive; B2AR arrestin: inactive

What do the screens show for `Cn1cc(CNCc2cnc3ccccn23)c(-c2ccc(Oc3ccccc3)cc2)n1`?
RORg inh: inactive; ELG1 repair inh: inactive; VP16 counter: inactive; TSHR antag: inactive; B2AR arrestin: inactive

Results for Cn1cc(-c2nc3cnc(Oc4ccccc4)nc3n(C3CC3)c2=O)c2ccccc21 ?
RORg inh: inactive; VP16 counter: inactive
